# In publication PMC11006913:
# Target: PITX2 (Homo sapiens, UniProt Q99697 72-157)
# Test: PBM; 200 nM protein, PBS
# Settings: dsDNA, one strand shown
row,Sequence,binding signal
1,AGGCGTCC,"7.84 upbm affinity estimate (log intensity, higher = more binding, comparable within an allelic series)"
2,ATGAGCCC,"9.64 upbm affinity estimate (log intensity, higher = more binding, comparable within an allelic series)"
3,AACGAGGC,"7.79 upbm affinity estimate (log intensity, higher = more binding, comparable within an allelic series)"
4,AGATCCGG,"9.62 upbm affinity estimate (log intensity, higher = more binding, comparable within an allelic series)"
5,ATACCTTA,"9.97 upbm affinity estimate (log intensity, higher = more binding, comparable within an allelic series)"
6,CAGTTCCG,"8.03 upbm affinity estimate (log intensity, higher = more binding, comparable within an allelic series)"
7,GGTCTTTA,"9.73 upbm affinity estimate (log intensity, higher = more binding, comparable within an allelic series)"
8,CGCCTGTC,"8.14 upbm affinity estimate (log intensity, higher = more binding, comparable within an allelic series)"
9,AATTCCAC,"9.99 upbm affinity estimate (log intensity, higher = more binding, comparable within an allelic series)"
10,ACACCAGC,"8.12 upbm affinity estimate (log intensity, higher = more binding, comparable within an allelic series)"
11,AAGGGATT,"11.6 upbm affinity estimate (log intensity, higher = more binding, comparable within an allelic series)"
12,ACGTCTCC,"7.95 upbm affinity estimate (log intensity, higher = more binding, comparable within an allelic series)"
13,GGTATTAA,"12.3 upbm affinity estimate (log intensity, higher = more binding, comparable within an allelic series)"
14,ACGCCGAG,"8 upbm affinity estimate (log intensity, higher = more binding, comparable within an allelic series)"
15,CGGTGATA,"9.92 upbm affinity estimate (log intensity, higher = more binding, comparable within an allelic series)"
16,AATCCAAT,"10.9 upbm affinity estimate (log intensity, higher = more binding, comparable within an allelic series)"
17,ATTATCAC,"10.2 upbm affinity estimate (log intensity, higher = more binding, comparable within an allelic series)"
18,GCGCTGCA,"8.03 upbm affinity estimate (log intensity, higher = more binding, comparable within an allelic series)"
19,GGCTTAAA,"12.3 upbm affinity estimate (log intensity, higher = more binding, comparable within an allelic series)"
20,CGACGTCA,"8.05 upbm affinity estimate (log intensity, higher = more binding, comparable within an allelic series)"

row,Sequence,binding signal
1,GCCGGATA,"9.58 upbm affinity estimate (log intensity, higher = more binding, comparable within an allelic series)"
2,GCATGCAC,"7.85 upbm affinity estimate (log intensity, higher = more binding, comparable within an allelic series)"
3,ACTCTCGG,"8.08 upbm affinity estimate (log intensity, higher = more binding, comparable within an allelic series)"
4,TATGATCA,"9.32 upbm affinity estimate (log intensity, higher = more binding, comparable within an allelic series)"
5,AGCGATGC,"7.81 upbm affinity estimate (log intensity, higher = more binding, comparable within an allelic series)"
6,GACGGTGA,"8.15 upbm affinity estimate (log intensity, higher = more binding, comparable within an allelic series)"
7,GATGAGCC,"9.56 upbm affinity estimate (log intensity, higher = more binding, comparable within an allelic series)"
8,AGGATTTA,"12.4 upbm affinity estimate (log intensity, higher = more binding, comparable within an allelic series)"
9,ATATAAAG,"9.37 upbm affinity estimate (log intensity, higher = more binding, comparable within an allelic series)"
10,CAAAATAC,"9.13 upbm affinity estimate (log intensity, higher = more binding, comparable within an allelic series)"
11,AGAGCTCA,"9.42 upbm affinity estimate (log intensity, higher = more binding, comparable within an allelic series)"
12,AGATTTAT,"11 upbm affinity estimate (log intensity, higher = more binding, comparable within an allelic series)"
13,CTAAATCC,"12.4 upbm affinity estimate (log intensity, higher = more binding, comparable within an allelic series)"
14,TCTTGGCA,"7.96 upbm affinity estimate (log intensity, higher = more binding, comparable within an allelic series)"
15,CCTTCCAC,"8.11 upbm affinity estimate (log intensity, higher = more binding, comparable within an allelic series)"
16,CCGAGCAG,"8.01 upbm affinity estimate (log intensity, higher = more binding, comparable within an allelic series)"
17,GAACACGA,"8.02 upbm affinity estimate (log intensity, higher = more binding, comparable within an allelic series)"
18,TGGTCGAA,"7.84 upbm affinity estimate (log intensity, higher = more binding, comparable within an allelic series)"
19,GCTCCACC,"7.66 upbm affinity estimate (log intensity, higher = more binding, comparable within an allelic series)"
20,CTGGCCGC,"8.13 upbm affinity estimate (log intensity, higher = more binding, comparable within an allelic series)"
